Assay outcomes as filed in PubChem.
CYP2C19 inh: human CYP2C19 inhibition. P33261. CYP2C19 Supersomes, luciferin-H EGE luminescence, 30 min. inhibition, % at 5 µM. actives 21% (n = 96,000). AID 778;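 active = CYP2C19 inhibition above a set limit at 5 µM in the primary screen, cut at about 50% in these data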;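 also: plate controls were negative control wells for no effect and 2.5 mM tranylcypromine positive control for full effect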
CYP2C9 inh: blocks human cytochrome P450 2C9; AID 777; inhibition, % at 5 µM; P11712; CYP2C9 Supersomes, luciferin-H conversion, luminescence; actives 20% (n = 96,000);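 active = blocking of liver enzyme CYP2C9 beyond about 50% at 5 µM, limit read from the data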
Target sequence (P11712 whole entry, looked up): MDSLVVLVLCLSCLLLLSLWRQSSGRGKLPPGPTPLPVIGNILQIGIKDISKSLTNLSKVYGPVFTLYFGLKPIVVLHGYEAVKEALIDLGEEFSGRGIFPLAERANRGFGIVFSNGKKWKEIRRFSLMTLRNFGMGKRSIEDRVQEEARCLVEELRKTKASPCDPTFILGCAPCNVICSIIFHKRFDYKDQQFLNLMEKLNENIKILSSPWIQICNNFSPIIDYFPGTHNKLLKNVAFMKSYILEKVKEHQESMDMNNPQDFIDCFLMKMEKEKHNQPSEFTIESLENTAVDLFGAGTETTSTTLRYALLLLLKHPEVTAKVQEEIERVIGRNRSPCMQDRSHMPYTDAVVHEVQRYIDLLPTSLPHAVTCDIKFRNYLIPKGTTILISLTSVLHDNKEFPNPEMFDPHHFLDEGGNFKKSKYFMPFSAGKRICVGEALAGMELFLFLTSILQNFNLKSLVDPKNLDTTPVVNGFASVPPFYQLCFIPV
PLK1 kinase inh: inhibitors of human PLK1 kinase | recombinant PLK1 kinase, TR-FRET peptide phosphorylation | inhibition, % at 10 µM | actives 0.53% (n = 97,000) | AID 619;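 active = inhibition of 50% or more in the single-concentration screen; inactive = inhibition below 50%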;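 also: 0% = DMSO max control and 100% = H-89 dihydrochloride min control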
CYP2C9 act: activators of human CYP2C9; actives 1.4% (n = 96,000); recombinant CYP2C9, luciferin-H conversion, luminescence; stronger effect = higher value; factor 1 = untreated enzyme, 0 = blocked; P11712; activation factor at 5 µM;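 active = activation factor of 2 or more for CYP2C9 at a 5 µM dose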;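 also: 0 = sulfaphenazole-blocked wells and 1 = vehicle-only wells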
CYP2C19 activ: activators of human cytochrome P450 2C19; P33261; recombinant CYP2C19, luciferin-H EGE luminescence; stronger effect = higher value; 0 = fully inhibited enzyme, 1 = untreated enzyme; activation factor at 5 µM; 96,000 tested, under 10 active;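 active = activation factor of at least 2 at 5 µM in the primary screen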;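 also: 0 = wells with 2.5 mM tranylcypromine and 1 = vehicle-only wells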
Plk1 PBD FP: blocks phosphopeptide binding to human Plk1 polo box domain. P53350. Plk1 PBD phosphopeptide binding, fluorescence polarization. inhibition, %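 (tested at about 20 µM)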. actives 0.13% (n = 97,000). AID 693; in the data active = inhibition above about 34%, passing the limit was not always enough
Starred values were filed as active, the others as inactive. Only some compounds are listed: those with a hit (about 28% of all), similar ones and a draw of the others.

Screening COc1ccc(Br)cc1CN1CCCCCCC1 returned PLK1 kinase inh -6.2 and Plk1 PBD FP -20.1.
`CCOc1ccc(NC(=O)N2CCC(n3c(=O)[nH]c4ccccc43)CC2)cc1` gave CYP2C19 inh 28.3, CYP2C9 inh 65.6*, PLK1 kinase inh 1.2, CYP2C9 act 0.3, CYP2C19 activ 0.7 and Plk1 PBD FP -20.1.
`Cc1cccc(OCc2nc(C#N)c(NCCN(C)C)o2)c1` gave CYP2C19 inh 7.8, CYP2C9 inh -2.0, CYP2C9 act 1 and CYP2C19 activ 0.9.
`COc1cccc(/C(C#N)=C/c2c(-c3ccc(Cl)cc3)nc3c(C)cccn23)c1` gave CYP2C19 inh 55.1*, CYP2C9 inh 70.1*, PLK1 kinase inh -2.1, CYP2C9 act 0.3, CYP2C19 activ 0.4 and Plk1 PBD FP -16.0.
For CCCCNC(=O)c1cc(-c2ccc(F)cc2)on1 the results were PLK1 kinase inh -5.2 and Plk1 PBD FP 16.9.
For CCOC(=O)N1CCN(Cc2c(F)cccc2Cl)CC1 the results were CYP2C19 inh 17.0, CYP2C9 inh 42.0, PLK1 kinase inh 0.5, CYP2C9 act 0.6, CYP2C19 activ 0.8 and Plk1 PBD FP -16.0.
`CCCCCn1c(=O)[nH]c2cc(C(=O)NCCc3ccc(OC)c(OC)c3)ccc2c1=O` gave CYP2C19 inh 58.9*, CYP2C9 inh 70.4*, PLK1 kinase inh -12.5, CYP2C9 act 0.3, CYP2C19 activ 0.4 and Plk1 PBD FP -5.6.
Screening CCN(c1cccc(C)c1)S(=O)(=O)c1cnc[nH]1 returned CYP2C19 inh 96.7*, CYP2C9 inh 98.2*, PLK1 kinase inh 6.5, CYP2C9 act 0, CYP2C19 activ 0 and Plk1 PBD FP -6.5.
COc1ccccc1NC(=O)N1CCC(c2nc3cc(C)c(C)cc3[nH]2)CC1 was read as PLK1 kinase inh -10.7 and Plk1 PBD FP -10.7.
For COc1ccccc1NC(=O)C/C(N)=N/O the results were CYP2C19 inh 3.9, CYP2C9 inh -7.8, PLK1 kinase inh 6.6, CYP2C9 act 1.1, CYP2C19 activ 1 and Plk1 PBD FP -1.8.
COc1ccc(C=Nc2cccc3c(=O)[nH][nH]c(=O)c23)c2ccccc12 was read as CYP2C19 inh 41.7, CYP2C9 inh 78.8*, PLK1 kinase inh -10.8, CYP2C9 act 0.2, CYP2C19 activ 0.6 and Plk1 PBD FP 5.3.
Screening O=C(C1CCN(S(=O)(=O)c2ccc3c(c2)OCCO3)CC1)N1CCc2ccccc21 returned CYP2C19 inh 8.2, CYP2C9 inh -11.9, CYP2C9 act 1.1 and CYP2C19 activ 0.9.
For COCC(=O)Nc1nc(-c2ccccc2)ns1 the results were PLK1 kinase inh -2.4 and Plk1 PBD FP -11.8.
`CC(C)C(C(=O)Nc1ccc2c(c1)OCO2)N1C(=O)c2ccccc2C1=O` (stereo not given) gave CYP2C19 inh 49.0, CYP2C9 inh 52.4*, PLK1 kinase inh -11.1, CYP2C9 act 0.5, CYP2C19 activ 0.5 and Plk1 PBD FP -6.5.
For Cc1ccc(Cn2nnc3c(=O)[nH]c(C4CCN(S(=O)(=O)c5ccc(C)cc5)CC4)nc32)cc1 the results were CYP2C19 inh 78.1*, CYP2C9 inh 97.7*, PLK1 kinase inh -40.5, CYP2C9 act 0, CYP2C19 activ 0.2 and Plk1 PBD FP -16.1.
`Cc1cc2cc(CN(Cc3ccco3)S(=O)(=O)c3c(C)ccc4nsnc34)c(=O)[nH]c2cc1C` gave CYP2C19 inh 8.5, CYP2C9 inh -2.7, PLK1 kinase inh -4.7, CYP2C9 act 1, CYP2C19 activ 0.9 and Plk1 PBD FP -7.5.
CC1CCC(C(=O)NC(C(=O)NCCN2CCC(C)CC2)C(C)C)CC1 (stereo not given) was read as CYP2C19 inh -6.8, CYP2C9 inh 2.0, PLK1 kinase inh -11.3, CYP2C9 act 1, CYP2C19 activ 1.1 and Plk1 PBD FP 7.6.
`CCOc1ccc(-c2nnc3ccc(SCc4ccc(C(=O)OC)o4)nn23)cc1` gave CYP2C19 inh 64.7*, CYP2C9 inh 85.1*, PLK1 kinase inh -5.4, CYP2C9 act 0.1, CYP2C19 activ 0.4 and Plk1 PBD FP -22.4.
`N#Cc1nc(Cc2ccccc2)oc1N1CCC(Cc2ccccc2)CC1` gave CYP2C19 inh 26.1, CYP2C9 inh 48.3, PLK1 kinase inh -10.9, CYP2C9 act 0.5, CYP2C19 activ 0.7 and Plk1 PBD FP -1.9.
For O=S1(=O)NC(=NCc2ccccc2)c2ccccc21 the results were CYP2C19 inh 59.8*, CYP2C9 inh 5.3, PLK1 kinase inh 2.7, CYP2C9 act 0.9, CYP2C19 activ 0.4 and Plk1 PBD FP -9.9.
`COc1ccc(-c2cc(-n3c(C(F)(F)F)nc4ccccc43)n(CCC#N)n2)cc1` gave CYP2C19 inh 62.8*, CYP2C9 inh 71.7*, PLK1 kinase inh 5.4, CYP2C9 act 0.3, CYP2C19 activ 0.4 and Plk1 PBD FP -6.1.
`O=C(/C=C/c1ccc(Cl)c([N+](=O)[O-])c1)NCc1cccnc1` gave PLK1 kinase inh -0.8 and Plk1 PBD FP -3.3.
Screening Cc1nc(SCC(=O)c2ccc(F)cc2)c([N+](=O)[O-])[nH]1 returned CYP2C19 inh 27.7, CYP2C9 inh 34.3, PLK1 kinase inh -7.0, CYP2C9 act 0.7, CYP2C19 activ 0.7 and Plk1 PBD FP 8.6.
For CCOC(=O)CNC(=O)c1sc2ncnc(N3CCc4ccccc4C3)c2c1C the results were CYP2C19 inh 78.8*, CYP2C9 inh 97.6*, PLK1 kinase inh -5.0, CYP2C9 act 0, CYP2C19 activ 0.2 and Plk1 PBD FP 8.6.
`CC(C)NC(=O)CN(Cc1ccccc1)S(=O)(=O)c1ccccc1` gave CYP2C19 inh 40.3, CYP2C9 inh 43.6, CYP2C9 act 0.6 and CYP2C19 activ 0.6.
`NS(=O)(=O)c1ccc(NC(=O)CN2CCN(Cc3ccccc3)CC2)cc1` gave CYP2C19 inh 7.2, CYP2C9 inh 26.4, PLK1 kinase inh -5.3, CYP2C9 act 0.7, CYP2C19 activ 0.9 and Plk1 PBD FP 29.7.
